# Screens from PubChem.
# Sampled rows, rich in hits. Any-hit rate of the full collection: about 9.4%.
# FLuc counter – inhibits or activates purified firefly luciferase, miR-21 counter-screen; purified FLuc, Km substrates, luminescence inhibition; P08659; AID 588342; 360,000 compounds, 6.9% hits; Potency, µM (highest dose often 57.5 µM), for inactives: top-dose activity change, negative = inhibition, actives largely listed as inhibitors;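 also: plate controls were vehicle for no effect and reference inhibitor for full effect; nearly all actives have a fitted effect of over 55% in size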
# Target sequence (P08659 whole entry, looked up): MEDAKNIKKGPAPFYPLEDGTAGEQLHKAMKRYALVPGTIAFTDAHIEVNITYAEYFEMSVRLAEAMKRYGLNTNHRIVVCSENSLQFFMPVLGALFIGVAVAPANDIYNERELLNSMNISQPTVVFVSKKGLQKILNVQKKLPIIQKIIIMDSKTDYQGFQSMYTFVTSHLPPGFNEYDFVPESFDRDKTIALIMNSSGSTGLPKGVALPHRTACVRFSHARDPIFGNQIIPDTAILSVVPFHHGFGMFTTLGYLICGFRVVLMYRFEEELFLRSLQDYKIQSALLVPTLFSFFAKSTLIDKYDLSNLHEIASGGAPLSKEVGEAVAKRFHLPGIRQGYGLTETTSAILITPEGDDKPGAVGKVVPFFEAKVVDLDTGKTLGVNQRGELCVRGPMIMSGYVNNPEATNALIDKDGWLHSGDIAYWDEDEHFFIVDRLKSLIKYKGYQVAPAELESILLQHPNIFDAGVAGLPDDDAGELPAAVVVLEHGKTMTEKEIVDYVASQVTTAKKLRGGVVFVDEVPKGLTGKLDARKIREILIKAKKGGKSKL
#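 Purified P. pyralis luciferase (10nM final) with 10uM D-luciferin and 10uM ATP (Km levels) in 50mM Tris acetate pH 7.5, 10mM Mg acetate, 0.01% Tween-20, 0.05% BSA; qHTS 6-point titration, ~60 µM downward; luminescence read.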
# ELG1 DNA repair – ELG1-dependent DNA repair inhibition. Potency, µM (top dose mostly 46.1 µM), without a hit: top-dose activity change, negative = inhibition, most hits filed as inhibitors. HEK293T ELG1-luciferase reporter, luminescence, 16 h; DNA damage induced by 5-fluorouridine. AID 504467. 330,000 compounds, 2.3% hits; also: % is scaled to controls: 0 for no effect and ±100 for the full control effect; nearly all actives have a fitted effect of over 55% in size
#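 Luminescence from the luciferase reporter, measured 30 min after ONE-Glo reagent at room temperature, was the read-out. Beforehand, 2,000 cells per well were exposed for 16 hr at 37 °C to 5-fluorouridine together with compound or vehicle.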
# Rab9 prom act – Rab9 promoter activation. Huh7 Rab9 promoter-luciferase reporter, luminescence, 24 h. AID 485297. 320,000 compounds, 2.8% hits. Potency, µM (titrated, usually from 9.22 µM), for the others: top-dose activation, negative = inhibition, most hits filed as activators; also: % of control where 0% means no effect; nearly all actives have a fitted effect of over 60% in size
#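 Luminescence read-out: Huh7 cells stably expressing Rab9-luciferase, treated 24 h with compound at 37 °C, then lysed with luciferase reagent for 10 min at ambient before reading.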
# ELG1 genotoxic – inducers of genotoxicity in HEK293T ELG1-luciferase cells; HEK293T ELG1-luciferase reporter, luminescence, 16 h; 330,000 compounds, 1.3% hits; Potency, µM (series often up to 46 µM), inactives show at the top dose activity change, positive = activation, actives largely listed as activators; also: % of control where 0% means no effect; nearly all actives have a fitted effect of over 60% in size
#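 ELG1-luciferase HEK293T cells, 2,000/well; compound pinned in; 16 hr, 37 °C, 5% CO2; ONE-Glo, 30 min RT; luminescence on CCD imager.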
# SMN2 splice enh – increases expression of the SMN2 splice variant; HEK293 SMN2-luciferase splicing reporter, luminescence, 30-36 h; Potency, µM (series often up to 46.1 µM), inactives show top-dose activity change, positive = activation, hits mostly activators; 210,000 compounds, 2.8% hits; AID 1458; also: % of control where 0% means no effect; nearly all actives have a fitted effect of over 55% in size
#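 HEK293 cells carry an SMN2 […]–luciferase reporter in which exon 7 inclusion puts luciferase in frame. Cells were plated 10-12 h before compound addition, then incubated 30-36 h at 37C. ONE-Glo luminescence was read; sodium butyrate at 4.5 mM final served as control.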
# NPC1 promoter act – NPC1 promoter activation; Huh7 NPC1 promoter luciferase reporter, 24 h; Potency, µM (doses to about 9.22 µM), inactives show at the top dose activation, actives largely listed as activators; 320,000 compounds, 2.4% hits; AID 485313; also: % of control where 0% means no effect; nearly all actives have a fitted effect of over 60% in size
#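 Quantitative HTS used a cell-based reporter: Huh7 cells stably bearing the NPC1 promoter upstream of luciferase were treated with compounds for 24 h, and promoter activation was read as luminescence.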
# * hit, by the source's call; ? = inconclusive; · = not tested or not shown; [ ] = dose if it differs, or a comment. Calls follow the shape of the dose curve; as a rule, active = well fitted curve in the direction sought with a large enough effect; inconclusive = small, poorly fitted or top-dose-only effect, or another doubt; inactive = no such curve, though single readings can be large; an effect the other way counts as inactive or inconclusive. Potency is read from the fitted curve at half-maximal effect.
SMILES,FLuc counter,ELG1 DNA repair,Rab9 prom act,ELG1 genotoxic,SMN2 splice enh,NPC1 promoter act
COC(=O)c1sc(N)c(C(=O)OC)c1COC(=O)C1CC(=O)N(Cc2ccco2)C1 (stereo not drawn),-1%,8.2µM*,-13%,-4%,-1%,0%
COc1cccc(/C=N/NC(=O)c2ccc(=O)n(C)c2)c1OC,-3%,?,2%,4%,7%,2%
COc1ccc2oc(=N)c(C(=O)Nc3ccc(F)cc3)cc2c1,?,0%,?,?,·,?
CC(=O)N1CCc2cc(CNC(=O)Nc3cc(Cl)ccc3C)ccc21,6%,·,·,·,·,·
C=Cc1ccc(Cn2c(=O)n(-c3ccc(C)cc3)c(=O)c3c2c2cc(OC)ccc2n3C)cc1,1%,·,·,·,·,·
CCOc1cc(S(=O)(=O)N2CC=C(c3ccc(F)cc3)CC2)c(OCC)cc1-n1cnnn1,1%,5.8µM*,-21%,-6%,2%,-35%
Cc1nc(N)sc1-c1csc(Nc2cccc(C(=O)O)c2)n1,7.6µM*,3%,15%,-7%,·,17%
O=C(N/N=C/c1ccc2c(c1)OCO2)C1COc2ccccc2O1 (stereo not drawn),17µM*,-15%,15%,3%,13%,1%
COc1ccc(-n2nc(C(=O)NCCc3ccc(OC)c(OC)c3)c3c4ccccc4n(C)c3c2=O)cc1,-1%,·,·,·,3%,·
O=C(Nc1c(C(=O)O)oc2ccccc12)c1ccc(C(F)(F)F)cc1,9.5µM*,·,·,·,·,·
CCN1CCN(Cc2c(O)ccc3c2O/C(=C\c2ccccc2)C3=O)CC1,-1%,-7%,-3%,-6%,4%,-3%
Cc1ccc(CSc2nc3ccc(NC(=O)COc4ccccc4F)cc3s2)cc1,-11%,·,·,·,·,·
O=C(NCCc1ccccc1)c1cnc2sc(N3CCCCC3)nn2c1=O,-7%,·,·,·,·,·
Cc1ccc(NC(=O)COc2ccccc2C=O)cc1Cl,0.85µM*,?,2.5µM*,?,·,2µM*
Cc1ccc(NC(=O)CN(C)S(=O)(=O)c2ccc3c(c2)n(C)c(=O)c(=O)n3C)cc1C,-6%,·,·,·,-2%,·
Cc1cc(N2CCOCC2)n2nc(-c3cccc(F)c3)cc2n1,0%,-23%,-3%,5%,-10%,1%
O=C1c2ccccc2-c2nc3ccccc3n21,15µM*,?,?,11%,·,30%
Cc1ccc2cc(C3CC(c4ccco4)=NN3S(=O)(=O)c3ccccc3)c(Cl)nc2c1 (stereo not drawn),3%,-3%,-4%,-2%,32µM*,-3%
COc1ccccc1N1CCN(/N=C\c2ccccc2)CC1,15µM*,0%,?,?,·,?
CCCn1c(SCC(=O)Nc2ccccc2N2CCCCC2)nc2c1c(=O)n(C)c(=O)n2C,0%,7.3µM*,0%,-9%,-17%,0%
CCn1cc(/C=C(\NC(=O)c2cc(OC)c(OC)c(OC)c2)C(=O)NCCCn2ccnc2)c2ccccc21,-3%,·,·,·,10%,·
CN1CC(O)C2=CC(=O)C(=O)C=C21 (stereo not drawn),·,·,·,·,-6%,·
COc1ccccc1NC(=O)c1cnc(SCC(=O)N2CCOCC2)n(C)c1=O,7.6µM*,·,·,·,·,·
O=c1nc(N/N=C/c2c[nH]c3ccccc23)cn[nH]1,12µM*,?,2µM*,10µM*,·,2.5µM*
Cc1ccc(CN2C(=O)C3(SCC(=O)N3c3ccc(C)c(C)c3)c3ccccc32)cc1 (stereo not drawn),-13%,·,·,·,·,·
SMILES,FLuc counter,ELG1 DNA repair,Rab9 prom act,ELG1 genotoxic,SMN2 splice enh,NPC1 promoter act
O=C(Nc1ccc(Nc2ccccc2)cc1)Nc1ccccc1Cl,11µM*,?,?,?,·,?
COc1cc(/C=N/NC(=O)c2cccnc2)ccc1OC(=O)c1ccco1,-20%,0%,1%,0%,3%,-5%
CCc1nnc(NC(=O)CSc2ccc(-c3ccccc3OC)nn2)s1,?,?,-4%,8%,-3%,-7%
O=C(CN1C(=O)CC(c2ccc(F)cc2)=Nc2ccccc21)NCc1ccccc1Cl,-6%,·,·,·,·,·
COc1ccc(-c2nnc(SCC(=O)Nc3cc(C)on3)o2)cc1,-9%,?,27%,12%,20µM*,16%
Cc1cc(=O)oc2cc(NC(=O)c3cccc(F)c3)ccc12,-16%,?,1.4µM*,13%,·,?
Cc1cc(C)c(C#N)c(N2CCN(Cc3ccc4c(c3)OCO4)CC2)n1,4%,?,-2%,-1%,-2%,-1%
O=C(Cn1cc(SCc2cccc(Cl)c2)c2ccccc21)N1CCOCC1,19µM*,?,?,9%,·,21%
COc1ccc(-c2csc(COC(=O)C(C)(C)C)n2)cc1,2.4µM*,?,?,6%,·,24%
COc1ccc(CNCC(O)(c2ccccc2)c2ccccc2)cc1OC,0%,23µM*,-8%,-6%,-46%,-8%
CN(C)c1ccc(CNC(=O)c2ccc(Cn3c(=O)c4cccn4c4cccnc43)cc2)cc1,0%,·,·,·,·,·
Cn1cnnc1SCc1ccc(C(=O)N=Nc2c(O)n(Cc3ccc(Cl)cc3)c3ccccc23)cc1,?,9.2µM*,-1%,-13%,-7%,0%
CCN1CCc2c(sc(-n3cccc3)c2C(C)NC(=O)Nc2cc(Cl)c(OC)cc2OC)C1 (stereo not drawn),5%,·,·,·,·,·
Cc1ccc(S(=O)(=O)Nc2ccc3nc(C)sc3c2)cc1,-2%,-3%,-3%,-3%,-52%,-3%
O=C(N/N=C/c1ccccc1C(=O)O)c1cccc(S(=O)(=O)N2CCOCC2)c1,12µM*,1%,1%,1%,·,1%
Nc1ccccc1-c1nnc(-c2ccc(-c3ccccc3)cc2)o1,3µM*,?,3.2µM*,2.6µM*,?,4µM*
CN(C)c1ccc(N=c2sc3ccccc3n2C)cc1,6µM*,?,?,6.5µM*,-5%,?
O=C(Nc1ccc2c(c1)OCO2)c1cc(Cl)ccn1,4.8µM*,?,1.3µM*,?,·,1.8µM*
Cc1nn(-c2ccccc2)c(Cl)c1/C=N/Nc1nc2ccccc2n1C,2.4µM*,?,?,8%,11µM*,3.5µM*
COc1ccc(OC)c(NC(=O)[C@@H]2CCCN2C(=O)c2cccs2)c1,1%,4%,-2%,10%,5.6µM*,-2%
O=C(CSC1=Nc2ccccc2N=C(c2ccc(F)cc2)C1)Nc1cc(F)ccc1F,3%,·,·,·,·,·
CC(C)c1ccc(C2c3c(-c4ccccc4O)n[nH]c3C(=O)N2CCc2ccccc2)cc1 (stereo not drawn),3%,·,·,·,-3%,·
